# Data: the supplement of paper PMC4709259
# Where a name gives a salt, the structure may show the parent alone. ± gives the standard deviation.
# Columns and labels:
# [1] = system: Jurkat; assay: mean cell size (FSC-A) relative to DMSO control (fraction of control); higher = larger cells; settings: 48 h
# Outline: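 Jurkat cells at 600 cells/µl were incubated for 1 h and then treated for 48h with the Enzo Screen-Well FDA Approved Drug Library v2.0 at 25µM, with DMSO at 0.9% (v/v) final. Compounds that reduced counts below 20% of controls were retested in 10-fold dilutions down to 25nM. Cell count and mean cell size, taken as forward scatter area, were measured by flow cytometry relative to solvent-only controls. Each plate carried 6-12 controls, and values are means of 3 biological replicates.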
# [2] = system: Jurkat; assay: cell count relative to DMSO control (fraction of control); higher = more cells (less growth inhibition); settings: 48 h
Structure (SMILES),mean cell size [1],cell count [2]
Cc1cccc(C)c1NC(=O)C1CCCCN1C (centres undefined) [Mepivacaine·HCl] (concentration: 25 µM),0.91 ± 0.035,1.31 ± 0.14
CCCc1nn(C)c2c(=O)[nH]c(-c3cc(S(=O)(=O)N4CCN(C)CC4)ccc3OCC)nc12 [Sildenafil Citrate] (concentration: 25 µM),1.02 ± 0.055,0.719 ± 0.22
O=C1O[C@H]([C@@H](O)CO)C(O)=C1O [L-Ascorbic Acid] (concentration: 25 µM),1 ± 0.029,0.836 ± 0.068
NCCS [Cysteamine·HCl] (concentration: 25 µM),0.957 ± 0.034,0.513 ± 0.13
COc1cccc2c1C(=O)c1c(O)c3c(c(O)c1C2=O)C[C@@](O)(C(=O)CO)C[C@@H]3O[C@H]1C[C@H](N)[C@@H](O)[C@H](C)O1 [Epirubicin·HCl] (concentration: 250 nM),1.42 ± 0.022,0.206 ± 0.052
CCOc1nc2cccc(C(=O)O)c2n1Cc1ccc(-c2ccccc2-c2nnn[nH]2)cc1 [Candesartan] (concentration: 25 µM),1.01 ± 0.042,0.901 ± 0.11
COc1c(N2CCNC(C)C2)c(F)cc2c(=O)c(C(=O)O)cn(C3CC3)c12 (centres undefined) [Gatifloxacin] (concentration: 25 µM),0.956 ± 0.024,0.661 ± 0.17
C[C@@H]1C[C@H]2[C@@H]3CCC4=CC(=O)C=C[C@]4(C)[C@@]3(F)[C@@H](O)C[C@]2(C)[C@H]1C(=O)CO [Desoximetasone] (concentration: 25 µM),0.949 ± 0.035,0.764 ± 0.02
CC(C)NCC(O)COc1ccc(CC(N)=O)cc1 (racemic) [(±)-Atenolol] (concentration: 25 µM),0.836 ± 0.018,1.14 ± 0.087
O=C(O)COCCN1CCN(C(c2ccccc2)c2ccc(Cl)cc2)CC1 (centres undefined) [Cetirizine 2HCl] (concentration: 25 µM),0.962 ± 0.032,1.01 ± 0.12
CN(C/C=C/C#CC(C)(C)C)Cc1cccc2ccccc12 [Terbinafine·HCl] (concentration: 25 µM),0.947 ± 0.018,0.947 ± 0.08
N=c1nc(N2CCCCC2)cc(N)n1O [Minoxidil] (concentration: 25 µM),1 ± 0.024,0.703 ± 0.083
Cc1cn([C@H]2C=C[C@@H](CO)O2)c(=O)[nH]c1=O [Stavudine] (concentration: 25 µM),1.04 ± 0.06,0.764 ± 0.071
C[C@](N)(Cc1ccc(O)c(O)c1)C(=O)O [Methyldopa Sesquihydrate (L-Α-Methyl-Dopa Sesquihyrate)] (concentration: 25 µM),0.958 ± 0.027,0.834 ± 0.052
COc1cc([C@@H]2c3cc4c(cc3[C@@H](O[C@@H]3O[C@@H]5CO[C@@H](C)O[C@H]5[C@H](O)[C@H]3O)[C@H]3COC(=O)[C@H]23)OCO4)cc(OC)c1O [Etoposide] (concentration: 250 nM),1.25 ± 0.076,0.243 ± 0.051
Nc1nc2[nH]cnc2c(=S)[nH]1 [Thioguanine (6-Thioguanine)] (concentration: 25 µM),0.935 ± 0.045,1.09 ± 0.061
Nc1ccc(S(N)(=O)=O)cc1 [Sulfanilamide] (concentration: 25 µM),0.925 ± 0.018,0.546 ± 0.18
CCCNC(=O)NS(=O)(=O)c1ccc(Cl)cc1 [Chlorpropamide] (concentration: 25 µM),1.04 ± 0.021,1.02 ± 0.048
Cn1nnc2c(C(N)=O)ncn2c1=O [Temozolomide] (concentration: 25 µM),0.959 ± 0.052,0.543 ± 0.12
Cc1cn([C@H]2C[C@H](N=[N+]=[N-])[C@@H](CO)O2)c(=O)[nH]c1=O [Zidovudine (3'-Azido-3'-Deoxythymidine)] (concentration: 25 µM),1.03 ± 0.025,0.714 ± 0.027
NC1=NCC2c3ccccc3Cc3ccccc3N12 (centres undefined) [Epinastine·HCl] (concentration: 25 µM),0.951 ± 0.014,1.06 ± 0.077
C#C[C@]1(O)CC[C@H]2[C@@H]3CCC4=CC(=O)CC[C@@H]4[C@H]3CC[C@@]21CC [Levonorgestrel] (concentration: 25 µM),0.941 ± 0.032,0.903 ± 0.046
CCOC(=O)[C@H](CCc1ccccc1)N[C@@H](C)C(=O)N1Cc2ccccc2C[C@H]1C(=O)O [Quinapril·HCl] (concentration: 25 µM),0.998 ± 0.022,1.01 ± 0.11
CN1C2CCCC1CC(NC(=O)c1nn(C)c3ccccc13)C2 (centres undefined) [Granisetron·HCl] (concentration: 25 µM),0.9687 ± 0.004,0.899 ± 0.037
CC(C)NCC(O)COc1ccc(CCOCC2CC2)cc1 (centres undefined) [Betaxolol·HCl] (concentration: 25 µM),1.01 ± 0.038,0.95 ± 0.17
Clc1ccc2c(c1)C(N1CCNCC1)=Nc1ccccc1O2 [Amoxapine] (concentration: 25 µM),1.03 ± 0.013,0.538 ± 0.073
Nc1ccc(C(=O)O)c(O)c1 [4-Aminosalicylic Acid] (concentration: 25 µM),0.914 ± 0.016,0.844 ± 0.14
